VP16 counter: inhibits Gal4-VP16 luciferase reporter, ROR gamma counter-screen; Drosophila S2 Gal4-VP16 UAS-luciferase, luminescence, 20 h; Potency, µM (top dose mostly 53.6 µM), actives largely listed as inhibitors; hit rate 3.5% among 310,000; AID 2546;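 note: Gal4-VP16 expression switched on by copper sulfate through the metallothionein promoter; nearly all actives have a fitted effect of over 50% in size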
RORg inh: blocks mouse ROR gamma transcriptional activity; P51450; Drosophila S2 Gal4-RORgamma UAS-luciferase reporter, 20 h; Potency, µM (highest dose often 53.6 µM), actives largely listed as inhibitors; hit rate 5.4% among 310,000; note: nearly all actives have a fitted effect of over 60% in size
Target sequence (P51450 whole entry, looked up, the tested form may be a part): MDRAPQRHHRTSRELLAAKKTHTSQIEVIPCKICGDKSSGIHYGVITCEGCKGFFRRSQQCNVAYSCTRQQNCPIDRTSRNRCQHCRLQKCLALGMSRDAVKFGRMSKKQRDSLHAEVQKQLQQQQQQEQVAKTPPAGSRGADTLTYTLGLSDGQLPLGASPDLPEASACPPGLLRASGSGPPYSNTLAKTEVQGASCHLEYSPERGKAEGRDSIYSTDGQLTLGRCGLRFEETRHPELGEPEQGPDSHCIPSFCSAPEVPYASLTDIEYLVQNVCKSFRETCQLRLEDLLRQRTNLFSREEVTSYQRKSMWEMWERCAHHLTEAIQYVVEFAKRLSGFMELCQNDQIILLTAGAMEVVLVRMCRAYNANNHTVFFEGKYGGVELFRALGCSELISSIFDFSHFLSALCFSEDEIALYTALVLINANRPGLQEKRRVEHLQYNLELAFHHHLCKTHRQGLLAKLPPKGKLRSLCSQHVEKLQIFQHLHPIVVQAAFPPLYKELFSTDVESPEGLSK
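ROR gamma transcriptional activity was tracked as Gal4-UAS luciferase output in stably transfected Drosophila Schneider cells, with compound added 1 hr before 700 uM copper sulfate induction and a 20 hr ambient-temperature incubation.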
SW480 rereplic: DNA re-replication induction in SW480 cells | hit rate 1.8% among 340,000 | SW480 DNA re-replication, Hoechst DNA content imaging, 48 h | AID 624297 | Potency, µM (doses to about 46.1 µM), most hits filed as activators; note: nearly all actives have a fitted effect of over 55% in size
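250 cells/well; 23 nL cpd via pin tool; 48 hr, 37 C, 5% CO2; Hoechst 40 min; imager read of total nuclear intensity, ex 405/em 500-530 nm.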
MCF10A rerep: inducers of DNA re-replication in MCF 10A breast cells; MCF 10A DNA re-replication, Hoechst nuclear intensity, 48 h; hit rate 2.9% among 350,000; Potency, µM (top dose mostly 46.1 µM), usual class: activators; note: nearly all actives have a fitted effect of over 50% in size
KB-V1 MDR tox: kills drug-selected multidrug resistant KB-V1 cells | KB-V1 MDR cells viability, CellTiter-Glo, 72 h | Potency, µM (doses to about 46.1 µM), usual class: cytotoxic | hit rate 3.4% among 400,000 | AID 1347076; note: nearly all actives have a fitted effect of over 60% in size
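qHTS viability screen in drug-selected KB-V1 MDR cells: 72 h compound treatment at 37 degrees C, ATP luminescence end point.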
KB-3-1 cytotox: KB-3-1 parental cell cytotoxicity; KB-3-1 viability, CellTiter-Glo ATP luminescence, 72 h; Potency, µM (doses to about 46.1 µM), actives largely listed as cytotoxic; hit rate 1.4% among 400,000; AID 1347075; note: nearly all actives have a fitted effect of over 60% in size
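Parental KB-3-1 viability, qHTS format: 72 h compound exposure, 37 °C; CellTiter-Glo; media-only wells and DMSO plates as controls; concentration-effect fits on corrected data.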
Large screens that a line does not name were inactive. Shown are actives, neighbours in structure and some others; about 10% of the full set was active somewhere. Calls come from the whole dose curve; as a rule, active = well fitted curve in the direction sought with a large enough effect; inconclusive = small, poorly fitted or top-dose-only effect, or another doubt; inactive = no such curve, though single readings can be large; an effect the other way counts as inactive or inconclusive.

COCc1cc(/C=N\NC(=O)Cc2ccc(Cl)cc2)ccc1OC	none
O=C1CCc2cc([S+](=O)([O-])Nc3ccc(N[S+](=O)([O-])c4ccc5c(c4)CCC(=O)N5)cc3)ccc2N1	none (no result: VP16 counter, RORg inh, SW480 rereplic, MCF10A rerep)
CC1=Nc2ccccc2/C1=C/c1c(N)n2c(S(=O)(=O)CC(C)C)nsc2nc1=O	MCF10A rerep 15µM
CC(=O)c1ccc(S(=O)(=O)Nc2ccc(-c3ccc(N4CCCCC4)nn3)cc2)cc1	none (no result: VP16 counter, RORg inh, SW480 rereplic, MCF10A rerep)
Oc1c(CN2CCCCC2)ccc2cccnc12	SW480 rereplic 5.2µM, KB-V1 MDR tox inconclusive, KB-3-1 cytotox inconclusive (no result: VP16 counter, RORg inh)
O=S(=O)(c1cccs1)N1CCN(c2ncccn2)CC1	KB-V1 MDR tox inconclusive
Cc1cc(=O)n2nc(N3CCC(C(=O)Nc4ccc(Br)cc4F)CC3)sc2n1	none (no result: VP16 counter, RORg inh, SW480 rereplic, MCF10A rerep)
CCOC(=O)c1cc(-c2ccccc2)sc1NC(=S)Nc1cc(C)ccn1	VP16 counter 2.2µM, RORg inh 1µM
CCCCn1cnc2cc(C)c(C)cc21	VP16 counter inconclusive, RORg inh 4µM
Cc1ccc2ccccc2c1CSc1nc(N)nc2c1ncn2CC(C)C	KB-V1 MDR tox 21µM (no result: VP16 counter, RORg inh)
Cc1ccccc1NC(=S)NCc1cccs1	VP16 counter inconclusive, RORg inh inconclusive
CCN1CCN(C(=S)NC(=O)/C=C/c2cccs2)CC1	VP16 counter inconclusive, RORg inh 3.2µM
CCC(C)(c1nnnn1-c1c(C)cccc1C)N(N=O)c1ccccc1Cl (stereo not given)	VP16 counter inconclusive, MCF10A rerep inconclusive, KB-V1 MDR tox 18.4µM, KB-3-1 cytotox inconclusive (no result: SW480 rereplic)
COc1ccc(/C=C/C(=O)NC2CCCCCCC2)cc1S(=O)(=O)N1CCOCC1	VP16 counter inconclusive, RORg inh inconclusive, MCF10A rerep inconclusive, KB-V1 MDR tox 23µM, KB-3-1 cytotox inconclusive (no result: SW480 rereplic)
COC(=O)C1(C(=O)OC)C[C@@H]2CON=C2[C@H]1c1ccccc1	none (no result: SW480 rereplic, MCF10A rerep, KB-V1 MDR tox, KB-3-1 cytotox)
Cc1cc2nc3ccc(=[N+](C)C)cc-3sc2cc1N	VP16 counter 35µM, RORg inh inconclusive, SW480 rereplic inconclusive, KB-V1 MDR tox 16µM, KB-3-1 cytotox inconclusive
O=C(c1cc(COc2cccc(C(F)(F)F)c2)on1)N1CCCC1	none (no result: VP16 counter, RORg inh, SW480 rereplic, MCF10A rerep)
COc1ccc(-c2cc(C3C4C=CCCC4(C)C(=O)N3Cc3ccccc3)ccc2F)cc1 (stereo not given)	none (no result: SW480 rereplic, MCF10A rerep, KB-V1 MDR tox, KB-3-1 cytotox)
C=CCC1(CC=C)CCCN1C(=O)c1cc(COc2cccc(C(F)(F)F)c2)on1	VP16 counter 13µM, KB-V1 MDR tox inconclusive, KB-3-1 cytotox inconclusive
Cc1ccc(-c2ccc(=O)n(CC(=O)Nc3ccc(C)cc3Cl)n2)cc1	none (no result: VP16 counter, RORg inh, SW480 rereplic, MCF10A rerep)
COc1cc(/C=C/C(=O)OCC(=O)NCCc2ccc(S(N)(=O)=O)cc2)ccc1OCC#N	SW480 rereplic 2.6µM, MCF10A rerep inconclusive (no result: VP16 counter, RORg inh)
CC(C)c1ccc(NC(=S)N2CCCC2)cc1	VP16 counter inconclusive, RORg inh 10µM
O=C(NC(=S)Nc1ccccn1)c1cccc([N+](=O)[O-])c1	VP16 counter inconclusive, RORg inh 3.5µM, KB-V1 MDR tox inconclusive
CCCC(C)NC(=S)Nc1cc(C)cc(C)c1 (stereo not given)	VP16 counter 6.3µM, RORg inh 1.4µM
COc1cccc(C=Nc2cc(C(C)C)c(O)cc2C)c1O	SW480 rereplic inconclusive, MCF10A rerep inconclusive, KB-V1 MDR tox inconclusive (no result: VP16 counter, RORg inh)
COc1cccc(CNC(=O)Cn2nc(N3CCN(c4ccccc4OC)CC3)ccc2=O)c1	none (no result: VP16 counter, RORg inh, SW480 rereplic, MCF10A rerep)
CC(C)(C)C1CCc2c(sc(NC(=O)c3ccncc3)c2C(N)=O)C1 (stereo not given)	RORg inh inconclusive, KB-V1 MDR tox 12µM

Screening data from PubChem BioAssay.
